Only some compounds are listed: those with a hit (about 21% of all), similar ones and a draw of the others.
Pf growth 48h – inhibits P. falciparum growth in the first generation, 48 h. hit rate 5.9% among 310,000. Potency, µM (titrated, usually from 28.7 µM), for inactives: at the highest dose activity change, negative = inhibition, most hits filed as inhibitors. P. falciparum luciferase growth in erythrocytes, 48 h. AID 504832; active = well fitted inhibition curve with a large enough effect; inconclusive = small, poorly fitted or top-dose-only effect, or another doubt; inactive = no such curve, though single readings can be large or run the other way; also: potency is read from the fitted curve at half-maximal effect; % is scaled to controls: 0 for no effect and ±100 for the full control effect
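Erythrocytes infected with P. falciparum carrying an integrated firefly luciferase reporter (2% hematocrit, 0.1% parasitemia final) were exposed to compounds in RPMI 1640 with 0.5% Albumax at 37 C, 5% CO2. Growth inhibition was scored as reduced luminescence.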
CHX counter – affects cycloheximide protein synthesis inhibition readout, counter-screen; cell reporter, cycloheximide protein synthesis inhibition counterscreen; max response, %; hit rate 12% among 300,000; AID 2314; in the data active = max response mostly above about 13%, no sharp cut-off; inactive = mostly below about 14%; also: read at 38.3 µM for the half of the compounds with a filed dose; 0% is about no effect
SARS PLP yeast – SARS-CoV PLP inhibition in yeast; S. cerevisiae expressing SARS-CoV PLpro, growth rescue; Potency, µM (highest dose often 32.9 µM), inactives show at the top dose activity, positive = growth rescue, usual class: activators; hit rate 0.19% among 330,000; also: potency is read from the fitted curve at half-maximal effect; 0% is about no effect; nearly all actives have a fitted effect of over 55% in size
NS1 inh – blocks influenza NS1 protein function. Potency, µM (top dose mostly 46.1 µM), for inactives: at the highest dose activity, positive = more growth. hit rate 0.4% among 270,000. AID 2326; also: potency is read from the fitted curve at half-maximal effect; actives are rising curves; nearly all actives have a fitted effect of over 50% in size
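In this qHTS, NS1 from influenza A is expressed in budding yeast, where it slows growth. Cells are switched from glucose to 2% galactose medium (pH 6.0, -URA), treated with compound, and growth recovery is read at OD600.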
Shiga toxin inh – inhibitors of Shiga toxin in Vero cells | Vero cells, Shiga toxin protein synthesis inhibition reporter | inhibition, % at 38.7 µM | hit rate 9.2% among 290,000 | AID 2315; in the data active = inhibition mostly above about 28%, no sharp cut-off; inactive = mostly below about 43%; also: 0% is about no effect
Pf growth 96h – P. falciparum growth inhibition at 96 hours. Potency, µM (top dose mostly 28.7 µM), for the others: at the top dose activity change, negative = inhibition, hits mostly inhibitors. P. falciparum luciferase reporter growth, 96 h. hit rate 6.9% among 320,000; active = well fitted inhibition curve with a large enough effect; inconclusive = small, poorly fitted or top-dose-only effect, or another doubt; inactive = no such curve, though single readings can be large or run the other way; also: potency is read from the fitted curve at half-maximal effect; % is scaled to controls: 0 for no effect and ±100 for the full control effect
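Delayed-death screen, second-generation endpoint: infected erythrocytes, 2% hematocrit, 0.05% parasitemia final; 96 hours at 37 C, 5% CO2; luciferase detection reagent; luminescence decrease equals reduced growth.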
* hit, by the source's call; ? = inconclusive; / = not tested or not shown; + = active, no number; [ ] = dose if it differs, or a comment. Unless noted, calls follow the shape of the full dose curve.

SMILES	Pf growth 48h	CHX counter	SARS PLP yeast	NS1 inh	Shiga toxin inh	Pf growth 96h
COC(=O)c1ccc(COC(=O)CCS(=O)(=O)c2ccc(C)cc2)cc1	13%	3	0%	/	11	11%
Cc1c(C)n(C)c2ccc(C(=O)N3CCN(c4ccccc4)CC3)cc12	10%	-4	-34%	-8%	11	?
COc1cc2c3nnc(-c4ccccc4)c-3cn(Cc3ccc(F)cc3)c2cc1OC	-37%[1.15 µM]	-7	-1%	1%	-7	?
Cc1ccc(-n2c(CNc3cccc(Cl)c3)n[nH]c2=S)cc1	8.3µM*	8	-1%	/	33	81%
Cc1nc2ncnn2c(N2CCN(C(c3ccccc3)c3ccccc3)CC2)c1C	?	-2	/	-134%	11	0.37µM*
COc1ccc(NC(=O)/C=C/c2ccc(Cl)cc2)cc1	/	/	/	-4%	/	/
Cc1ccc(C(=O)Nc2ccccc2N2CCCC2)cc1S(=O)(=O)N1CCOCC1	?	/	2%	/	/	?
COc1cccc(NC(=S)N(C)C2CCN(C)CC2)c1	15%	-1	-1%	2%	7	-5%
COc1cc2c(cc1OC)C(C)=NC1(CCCCC1)C2	?	-2	-1%	5%	-6	17%
O=C(NCc1ccco1)C1CC(=O)N(c2ccc(F)cc2)C1 (stereo not given)	15%	-1	-1%	1%	-17	-20%
Cc1oc2ccc(OCc3ccc(Br)cc3)cc2c1C(=O)O	3%	9	1%	3%	10	-4%
COc1ccccc1C(=O)Nc1cc2c(cc1C(=O)O)OCCCO2	6%	-6	1%	-14%	-7	-3%
CC(Sc1nnc2ccccn12)C(=O)N1CCc2ccccc2C1 (stereo not given)	/	20*	4%	-8%	59	42%
O=C(CCCn1c(=O)oc2ccccc21)N1CCc2ccccc2C1	26%	27*	2%	-6%	38*	?
Cc1ccc2c(c1)[C@@H]1[C@H](CO2)[C@H](c2ccccc2)[C@@]2(C)C(=O)N[C@H](C)C(=O)N12	/	/	2%	/	/	/
CC(=O)c1sc(Nc2nc3ccc(F)cc3s2)nc1C	-9%	52*	-15%	-164%	97*	?
CC(C)Cc1ccc(/C=C/C(=O)N2CCOCC2)cc1	241%	46*	-6%	/	56*	269%
CC(C)c1ccc(NC2CCCN(C(=O)CCCn3cncn3)C2)cc1 (stereo not given)	18%	-1	-2%	6%	14	7%
COc1ccc(C(=O)NC(=O)Nc2ncccc2C)cc1	/	40*	13%	-17%	88*	123%
O=C(Cn1c(=O)n(Cc2ccc(F)cc2)c(=O)c2ccccc21)NCC1CCCO1 (stereo not given)	-7%	-3	1%	1%	-6	2%
CN(C)CCCn1c(=O)n(CCc2ccccc2)c(=O)c2c3c(sc21)CCCCC3	?	-4	1%	-4%	-11	?
O=C1CN(CC(=O)N2CCCCC2)c2ccccc2O1	47%	24*	-25%	-216%	34	?
O=C(NC1CCCCC1)C(c1ccc(O)cc1)N(CC1CCCO1)C(=O)C1COc2ccccc2O1 (stereo not given)	/	-2	0%	3%	-12	7.4µM*
C=CCN(CC=C)C(=O)c1ccc2nc(Cc3ccc(OC)c(OC)c3)oc2c1	?	17*	8%	9%	13	?
Cc1ccc2nc(SCC3CCCCO3)[nH]c2c1 (stereo not given)	-2%	30*	0%	-2%	44*	16%
SMILES	Pf growth 48h	CHX counter	SARS PLP yeast	NS1 inh	Shiga toxin inh	Pf growth 96h
COc1ccc(C2=NOC(C(=O)NC(C)(C)C)C2)cc1 (stereo not given)	3%	3	-11%	2%	17	?
O=C1NC(c2cn(-c3ccccc3)nc2-c2cccs2)C(C(=O)c2cccnc2)C(O)(C(F)(F)F)N1 (stereo not given)	/	0	3%	-51%	-4	13µM*
Cc1ccc(OCc2cc(C(=O)N3CCc4[nH]cnc4C3c3ccccn3)no2)cc1C (stereo not given)	-8%	1	4%	13%	-5	41%
CN(C)C(=O)Cn1c(SCC(=O)NCc2ccc3c(c2)OCO3)nc2ccccc21	2%	-2	-12%	5%	-8	90%
COc1ccc(C2NC(=O)NC(C)=C2C(C)=O)cc1 (stereo not given)	12%	-2	-12%	4%	15	?
O=C(Nc1ccc(Cl)c(Cl)c1)N1CCOCC1	8%	15	-3%	-1%	37*	23%
O=C(O)C1NCCN(C(=O)c2ccc3c(ccc4ccccc43)c2)C1C(=O)O (stereo not given)	/	-6	/	/	-3	/
O=C(CN(Cc1ccccc1)C(=O)CCC(=O)Nc1nccs1)NCc1ccc(F)cc1	-1%	-7	0%	-2%	-10	-7%
Cc1ccc(O)c(CNc2ccccn2)c1	-3%	22	11%	0%	101*	33%
c1coc(-c2nc3nc4ccccc4nc3n2CC2CCCO2)c1 (stereo not given)	/	-7	14%	-7%	-1	-2%
COc1cccc(C2=NOC(C(=O)NCc3ccccc3)C2)c1 (stereo not given)	-2%	13	-2%	-31%	23	4.1µM*
COc1cc(NC(=O)CSc2nc3[nH]c(=O)cc(O)c3s2)cc(OC)c1OC	-13%	/	6%	/	/	11%
CCOC(=O)N1CCc2[nH]c3ccc(C)cc3c2C1	10%	6	1%	12%	-4	-17%
COc1ccc(NC(=O)COc2ccc(/C=N/O)cc2OC)cc1	97%	31*	-4%	-5%	52*	256%
Cc1ccc(CN2CC(=O)N3[C@H]4c5cc(Cl)ccc5OC[C@@H]4[C@H](c4ccccc4)[C@]3(C)C2=O)cc1	6.6µM*	/	-10%	/	/	8.3µM*
COc1ccc(C(=O)Nc2ccncc2)c(OC)c1	3%	12	0%	-5%	14	?
COc1ccc(C(=S)NC2CCCCC2)cc1	53%	20*	1%	2%	27	41%
C=CCNc1nc(Cl)nc(Nc2ccc(OCC)cc2)n1	3%	-4	3%	5%	-15	-1%
O=c1cc(-c2ccc(O)c(O)c2)oc2cc(O)cc(O)c12	-32%	56*	2%	-3%	67*	4%
CC(=O)c1ccc(N2CCN(C(=S)Nc3cc(C)ccc3C)CC2)cc1	10µM*	7	16%	1%	29	?
CCOC(=O)CNC(=O)N1CCCC(CCC(=O)NCc2ccc(F)c(F)c2)C1 (stereo not given)	6%	-2	0%	8%	15	-9%
O=C(NCCCCc1ccccc1)c1ccc(Br)cc1	0%	38*	-6%	-39%	56*	?
COc1ccc(-c2noc(N3CCC(C(=O)Nc4ccccc4F)CC3)n2)cc1	-17%	1	-5%	8%	2	16%
CN(CCC#N)C(=O)COC(=O)c1ccc2c(c1)C(=O)N(C1CCCCC1)C2=O	5%	7	/	8%	-4	9%
CCOc1ccc(NC(=O)c2c3c(nc4ccccc24)CCC3)cc1	4.1µM*	-2	-1%	8%	7	3.7µM*
COc1ccccc1N1CCN(/N=C/c2cc(Br)ccc2F)CC1	21%	16*	27%	-10%	22	66%
Cc1ccc(-c2cc(C(=O)N/N=C/C(Br)=C/c3ccccc3)n[nH]2)o1	4%	6	-17%	-10%	17	-6%

Screens (PubChem BioAssay)
